Data from PubChem BioAssay (NCI).
This is part of a sample that, as a whole, favours compounds with a hit. Of some 83,000 tested, about 20% had one in any assay.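 Single-dose data. Exposure time 48 hours. Values below 10 considered active.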 Activity calls are given as the source filed them.

system: PC-3 prostate; assay: NCI-60 one-dose screen, 48 h (100 = growth as untreated, 0 = no growth, -100 = all killed); settings: 10 µM

SMILES | growth
CCCCCCCNc1nc(C=O)ncc1-c1ccc(C(F)(F)F)cc1 | 79.8% (inactive)
CCCCCCN1CCN(Cc2ccc(N(CC)CC)cc2)C(=O)C1=O | 13.5% (inactive)
O=C(Nc1cccc(-n2cc(-c3ccncc3)c(-c3ccc(O)c(Cl)c3)n2)c1)Nc1ccc(Cl)c(Cl)c1 | -7.87% (active)
S=C1SCC(c2ccccc2)S1 (centres undefined) | 99.7% (inactive)
COc1cccc(C(=O)Nc2ccc(CN3CCc4nc5cc(OC)c(OC)cc5cc43)cc2)c1 | 21.7% (inactive)
COc1ccc(-c2nn(-c3cccc(NC(=O)c4cc(C(F)(F)F)cc(C(F)(F)F)c4)c3)cc2-c2ccncc2)cc1Cl | 40.7% (inactive)
O=C(Nc1ccccc1)Nc1cccc(-n2cc(-c3ccncc3)c(-c3ccc(O)c(Cl)c3)n2)c1 | 31.3% (inactive)
N#CCCN1C/C(=C/c2ccc(Cl)cc2)C(=O)/C(=C/c2ccc(Cl)cc2)C1 | -39.6% (active)
COc1ccc(-c2nn(-c3cccc(NC(=O)c4cccc(C(F)(F)F)c4)c3)cc2-c2ccncc2)cc1Cl | 14% (inactive)
COc1ccc([N+](=O)[O-])c(C(=O)O)c1 | 99.8% (inactive)
CN(C)CCN=c1nc2c(c(N)n1-c1ccccc1)c(=S)n(-c1ccccc1)c(=S)n2-c1ccccc1 | 31% (inactive)
O=C(Nc1cccc(-n2cc(-c3ccncc3)c(-c3ccc(O)c(Cl)c3)n2)c1)c1cccc(C(F)(F)F)c1 | 21% (inactive)
COc1cccc(NC(=O)c2sc3nc4c(cc3c2N)C(O)CCC4)c1 (centres undefined) | 25.4% (inactive)
O=S(=O)(NCCCNc1nccc(-c2c(-c3ccc(F)cc3)nc3sccn23)n1)c1ccc2ccccc2c1 | 35.5% (inactive)
COc1ccc(-c2nn(-c3cccc(NC(=O)Nc4cccc(C(F)(F)F)c4)c3)cc2-c2ccncc2)cc1Cl | 3.59% (active)
COc1ccc(-c2nn(-c3cccc(NC(=O)c4ccc(Cl)c(Cl)c4)c3)cc2-c2ccncc2)cc1Cl | 48.6% (inactive)
Cc1c(Cl)cccc1NC(=O)c1sc2nc3c(cc2c1N)C(=O)CCC3 | 21.4% (inactive)
COc1cc(/C=C/C(=O)c2ccc(Cl)cc2)ccc1OS(=O)(=O)c1ccc(C)cc1 | 76.1% (inactive)
O=C(N/N=C/c1cc2ccccc2c2ccccc12)c1cc(O)c(O)c(O)c1 | 52.3% (inactive)
COc1ccc(-c2nn(-c3cccc(NC(=O)c4ccc(N5CCOCC5)c(C(F)(F)F)c4)c3)cc2-c2ccncc2)cc1Cl | 42.7% (inactive)

SMILES | growth
COc1ccc(-c2cc(/C=C/C(=O)c3cc(OC)c(OC)c(OC)c3)[nH]n2)cc1OC | 24.7% (inactive)
CC1=C(N2CCOCC2)C(N2CCOCC2)=C(C)C(=O)C1=O | 104% (inactive)
Cc1ccc(C)c(C(O)(c2cc(C)ccc2C)C2(O)CCCCC2)c1 | 86.8% (inactive)
COc1ccc(-c2nn(-c3cccc(NC(=O)c4ccc5c(c4)OCCO5)c3)cc2-c2ccncc2)cc1Cl | 10.4% (inactive)
Cc1ncc(-c2ccoc2)c(NC2CCCCCC2)n1 | 105% (inactive)
O=S(=O)(NCCNc1nccc(-c2c(-c3ccc(F)cc3)nc3sccn23)n1)c1ccc2ccccc2c1 | 73.4% (inactive)
COc1ccc2c(c1)nc(N)c1c3cccnc3cn21 | 20.6% (inactive)
O=C(Nc1cccc(-n2cc(-c3ccncc3)c(-c3ccc(O)c(Cl)c3)n2)c1)c1ccc(Cl)c(Cl)c1 | 37.9% (inactive)
CCN1CCCC1CNC(=O)c1ncc(-c2ccc(C(F)(F)F)cc2)c(NC2CCCCCC2)n1 (centres undefined) | 58.4% (inactive)
Clc1ccc(-c2cn(-c3ccccc3)c(-c3ccccc3)n2)c(Cl)c1 | -98.3% (active)
CCCCCCCCCCCCCCCC(=O)OC1[C@@H](OC(=O)CCCCCCCCCCCCCCC)[C@@H](C(=O)N[C@@H](CCCCN)C(=O)OC)O[C@H]1n1cnc2c(=O)[nH]c(NC(=O)C(C)C)nc21 (some centres undefined) | 103% (inactive)
O=c1oc2cc(OS(=O)(=O)c3ccccc3)ccc2c2c1CCCCC2 | 29.5% (inactive)
O=C1Nc2ccccc2C1=NC1CCCCC1 | 94% (inactive)
O=C(Nc1cccc(-n2cc(-c3ccncc3)c(-c3ccc(O)c(Cl)c3)n2)c1)c1ccc(N2CCOCC2)c(C(F)(F)F)c1 | 24.4% (inactive)
O=C(Nc1ccc(OS(=O)(=O)c2ccccc2)cc1)C12CC3CC(CC(C3)C1)C2 | 23.6% (inactive)
O=C(Nc1cccc(-n2cc(-c3ccncc3)c(-c3ccc(O)c(Cl)c3)n2)c1)c1cc(C(F)(F)F)cc(C(F)(F)F)c1 | 24.2% (inactive)
CCCC#CCN(CC)CC | 86% (inactive)
Cc1ccc(S(=O)(=O)OCCN(CCOS(=O)(=O)c2ccc(C)cc2)c2c[nH]c(=O)[nH]c2=O)cc1 | 94.6% (inactive)
CCOC(=O)C(NC(=O)C(Cl)Cl)C(O)c1ccccc1 (centres undefined) | -0.104% (active)
